The values below come from PubChem BioAssay (NCI).

A short description of test [1]: NCI Yeast Anticancer Drug Screen. Data for the rad50 strain (AID 155).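 Also: 0% = growth of vehicle-only cultures of the same strain.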 The settings on record: S. cerevisiae rad50 strain growth inhibition, stronger effect = higher value. The method, boiled down:
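Genetically altered yeast (DNA repair pathway); compound treatment; growth inhibition vs vehicle ctrl.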

Test [2] in a line: NCI Yeast Anticancer Drug Screen. Data for the mec2-1 strain (AID 157). The settings on record: S. cerevisiae mec2-1 strain, stronger effect = higher value. The method, boiled down: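 Growth inhibition is read against vehicle-treated controls after compound exposure of the mec2-1 yeast strain, which is defective in DNA damage repair or cell cycle control.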
The nature of test [3]: NCI Yeast Anticancer Drug Screen. Data for the sgs1 mgt1 strain (AID 161).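 Also: 0% = growth of cultures given vehicle only.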 The settings on record: S. cerevisiae sgs1 mgt1 strain, stronger effect = higher value. In short, it runs like this: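 This yeast growth screen uses a strain with defined DNA-repair lesions; compound-treated growth is compared with vehicle-treated growth.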
Test [4] can be described thus: NCI Yeast Anticancer Drug Screen. Data for the cln2 rad14 strain (AID 165).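 Also: 0% = growth equal to vehicle treated cultures.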 The note with it: S. cerevisiae cln2 rad14 strain, stronger effect = higher value. The method, boiled down: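 Growth inhibition, relative to vehicle-treated controls, is the read-out. The test organism is a yeast strain with defined genetic alterations, cln2 rad14.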
Test [5] in a line: NCI Yeast Anticancer Drug Screen. Data for the bub3 strain (AID 167). The note with it: S. cerevisiae bub3 mutant strain, stronger effect = higher value. The method, boiled down:
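Yeast carrying a defined mutation is treated with each compound, and growth is compared with that of vehicle-exposed cells to give inhibition.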

Test [6] is described as follows: NCI Yeast Anticancer Drug Screen. Data for the mlh1 rad18 strain (AID 175). The note with it: S. cerevisiae mlh1 rad18 strain growth inhibition, stronger effect = higher value. The method, boiled down:
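Cells of a genetically altered yeast strain, deficient in DNA damage repair, were treated with compound. Their growth was then compared with that of vehicle-treated cultures to give inhibition.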

Test [7] is described as follows: NCI Yeast Anticancer Drug Screen. Data for the wt2 strain (AID 169).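 Also: 0% = growth of vehicle-treated yeast cultures.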 The settings on record: S. cerevisiae wt2 strain growth inhibition, stronger effect = higher value. The method, boiled down:
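Compound exposure of yeast; growth compared with vehicle controls; inhibition reported.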

Where [8] appears, read: at 5.0 µM (retest, dose inferred, filed as 0.5).
Setting [9] is: at 50.0 µM (retest, dose inferred, filed as 5.0).

Several values for one entry are separate records, joined by “and”; a condition that tells them apart may be missing. Equal entries are not always repeated. This is part of a sample that, as a whole, favours compounds with a hit. Of some 79,000 tested, about 15% had one in any assay. More than one record can exist for a structure, and the calls need not agree. Activity calls are given as the source filed them. Rule as the data show it: active = growth inhibition above about 70%; inactive = the rest.

In the case of `COc1cccc2c1C(=O)c1c(O)c3c(c(O)c1C2=O)C[C@@](O)(C(C)=O)C[C@@H]3OC1CC(O)C(O)C(C)O1` (some centres undefined), the growth inhibition was 45% (inactive) in test [1] (setting [8]); 95% (active) in test [1] (setting [9]); 84.7% (active) in test [1] (at 50.0 µM); 21% (inactive) in test [2] (setting [8]); 94% (active) in test [2] (setting [9]); 88.3% (active) in test [2] (at 50.0 µM). The growth inhibition in test [3] (setting [8]) was 25% (inactive); in test [3] (setting [9]) it was 94% (active); in test [3] (at 50.0 µM) it was 85.2% (active); in test [4] (setting [8]), 46% (inactive); in test [4] (setting [9]) it was 90% (active); in test [4] (at 50.0 µM), 83.3% (active). Moreover, the growth inhibition in test [5] (setting [8]) is 34% (inactive); in test [5] (setting [9]), 96% (active); in test [5] (at 50.0 µM), 85.3% (active); in test [6] (setting [8]), 40% (inactive); in test [6] (setting [9]) it was 93% (active).

In the case of `COc1ccc(CC(=O)c2ccc(O)cc2O)cc1`, the growth inhibition in test [1] (setting [8]) is 30% (inactive); in test [1] (setting [9]) it was 90% (active); in test [1] (at 50.0 µM) it was 49.5% (inactive); in test [2] (setting [8]), 38% (inactive); in test [2] (setting [9]) it was 80% (active); in test [2] (at 50.0 µM) it was 42.3% (inactive). The growth inhibition in test [3] (setting [8]) was -22% (inactive); in test [3] (setting [9]) it was 73% (active); in test [3] (at 50.0 µM), 54.8% (inactive); in test [4] (setting [8]) it was 64% (inactive); in test [4] (setting [9]), 76% (active); in test [4] (at 50.0 µM), 52.2% (inactive). The growth inhibition in test [5] (setting [8]) is -6% (inactive); in test [5] (setting [9]), 71% (active); in test [5] (at 50.0 µM), 77.1% (active); in test [7] (at 1.2 µM), -4% (inactive); in test [7] (at 3.7 µM), -4% (inactive); in test [7] (at 11.0 µM), -13% (inactive). Further, the growth inhibition is 14% (inactive) in test [7] (at 33.0 µM); 91% (active) in test [7] (at 100.0 µM); 19% (inactive) in test [6] (setting [8]); 97% (active) in test [6] (setting [9]); 53.1% (inactive) in test [6] (at 50.0 µM).

Consider `CCCCCCCCCCCCCCCCCCOCC(O)CO` (centres undefined), for which the growth inhibition is 0% (inactive) in test [1] (setting [8]); -1% (inactive) in test [1] (setting [9]); 45.5% (inactive) in test [1] (at 50.0 µM); -2% (inactive) in test [2] (setting [8]); -1% (inactive) in test [2] (setting [9]); 55.6% (inactive) in test [2] (at 50.0 µM). Further, the growth inhibition is -1% (inactive) in test [3] (setting [8]); -1% (inactive) in test [3] (setting [9]); 62.6% (inactive) in test [3] (at 50.0 µM); -1% (inactive) in test [4] (setting [8]); -7% (inactive) in test [4] (setting [9]); 34.2% (inactive) in test [4] (at 50.0 µM). Moreover, the growth inhibition in test [5] (setting [8]) was 2% (inactive); in test [5] (setting [9]) it was -1% (inactive); in test [5] (at 50.0 µM), 64.7% (inactive).

Turning to `CCO/C=C1\SC(=S)N(c2cccc(O)c2)C1=O`, the growth inhibition in test [1] (setting [8]) is 57% (inactive); in test [1] (setting [9]) it was 100% (active); in test [1] (at 50.0 µM) it was 28.4% (inactive); in test [2] (setting [8]), 74% (active); in test [2] (setting [9]) it was 100% (active); in test [2] (at 50.0 µM), 15.3% (inactive). Also, the growth inhibition in test [3] (setting [8]) was 13% (inactive); in test [3] (setting [9]) it was 90% (active); in test [3] (at 50.0 µM), 40.4% (inactive); in test [4] (setting [8]) it was 29% (inactive); in test [4] (setting [9]) it was 72% (active); in test [4] (at 50.0 µM), -2.6% (inactive). Further, the growth inhibition in test [5] (setting [8]) was 6% (inactive); in test [5] (setting [9]), 91% (active); in test [5] (at 50.0 µM) it was 40.2% (inactive); in test [7] (at 1.2 µM), -13% (inactive); in test [7] (at 3.7 µM), -13% (inactive); in test [7] (at 11.0 µM), -13% (inactive). Further, the growth inhibition is 22% (inactive) in test [7] (at 33.0 µM); 96% (active) in test [7] (at 100.0 µM); 54% (inactive) in test [6] (setting [8]); 100% (active) in test [6] (setting [9]); 70.3% (active) in test [6] (at 50.0 µM).

Take `Cc1ccc(OC(=O)c2ccc(N)cc2O)cc1`: the growth inhibition is 48% (inactive) in test [1] (setting [8]); 86% (active) in test [1] (setting [9]); 45.1% (inactive) in test [1] (at 50.0 µM); 83% (active) in test [2] (setting [8]); 90% (active) in test [2] (setting [9]); 68.2% (inactive) in test [2] (at 50.0 µM). Further, the growth inhibition in test [3] (setting [8]) was -3% (inactive); in test [3] (setting [9]), 93% (active); in test [3] (at 50.0 µM), 42.5% (inactive); in test [4] (setting [8]), 39% (inactive); in test [4] (setting [9]) it was 97% (active); in test [4] (at 50.0 µM) it was 42.2% (inactive). Also, the growth inhibition in test [5] (setting [8]) was 24% (inactive); in test [5] (setting [9]), 90% (active); in test [5] (at 50.0 µM), 77.7% (active); in test [7] (at 1.2 µM) it was 0% (inactive); in test [7] (at 3.7 µM) it was -4% (inactive); in test [7] (at 11.0 µM) it was 15% (inactive). Further, the growth inhibition in test [7] (at 33.0 µM) was 43% (inactive); in test [7] (at 100.0 µM), 86% (active); in test [6] (setting [8]), 33% (inactive); in test [6] (setting [9]) it was 97% (active); in test [6] (at 50.0 µM) it was 53.3% (inactive).

As for `Fc1cccc(NC(=S)SCc2ccc(Cl)c(Cl)c2)c1`, the growth inhibition is 8% (inactive) in test [1] (setting [8]); 94% (active) in test [1] (setting [9]); 98.2% (active) in test [1] (at 50.0 µM); 3% (inactive) in test [2] (setting [8]); 93% (active) in test [2] (setting [9]); 99.2% (active) in test [2] (at 50.0 µM). Further, the growth inhibition in test [3] (setting [8]) was 6% (inactive); in test [3] (setting [9]) it was 98% (active); in test [3] (at 50.0 µM), 99% (active); in test [4] (setting [8]), -7% (inactive); in test [4] (setting [9]) it was 85% (active); in test [4] (at 50.0 µM), 98.8% (active). In addition, the growth inhibition in test [5] (setting [8]) was 0% (inactive); in test [5] (setting [9]), 95% (active); in test [5] (at 50.0 µM), 98% (active).

As to `Cn1c2ccccc2c(=O)c2ccccc21`, the growth inhibition in test [1] (setting [8]) was 4% (inactive); in test [1] (setting [9]), 38% (inactive); in test [1] (at 50.0 µM), -16.6% (inactive) and 82% (active); in test [2] (setting [8]), 23% (inactive); in test [2] (setting [9]) it was 9% (inactive); in test [2] (at 50.0 µM) it was -18.9% (inactive) and 13.4% (inactive). Also, the growth inhibition in test [3] (setting [8]) was -5% (inactive); in test [3] (setting [9]), 9% (inactive); in test [3] (at 50.0 µM), -17.4% (inactive) and 18.6% (inactive); in test [4] (setting [8]), -4% (inactive); in test [4] (setting [9]), -2% (inactive); in test [4] (at 50.0 µM) it was -11.3% (inactive) and -35.4% (inactive). Also, the growth inhibition is -9% (inactive) in test [5] (setting [8]); 1% (inactive) in test [5] (setting [9]); 14.2% (inactive) and 3.6% (inactive) in test [5] (at 50.0 µM).

For `O=Cc1cc([N+](=O)[O-])ccc1O.[Eu]`, the growth inhibition is 28% (inactive) in test [1] (setting [8]); 51% (inactive) in test [1] (setting [9]); 81.3% (active) in test [1] (at 50.0 µM); 46% (inactive) in test [2] (setting [8]); 69% (inactive) in test [2] (setting [9]); 86.1% (active) in test [2] (at 50.0 µM). Moreover, the growth inhibition in test [3] (setting [8]) was -4% (inactive); in test [3] (setting [9]) it was 95% (active); in test [3] (at 50.0 µM), 91.2% (active); in test [4] (setting [8]) it was 18% (inactive); in test [4] (setting [9]) it was 97% (active); in test [4] (at 50.0 µM) it was 83.2% (active). The growth inhibition in test [5] (setting [8]) is 49% (inactive); in test [5] (setting [9]) it was 96% (active); in test [5] (at 50.0 µM) it was 85.8% (active); in test [7] (at 1.2 µM) it was 6% (inactive); in test [7] (at 3.7 µM), 7% (inactive); in test [7] (at 11.0 µM), 20% (inactive). For the same compound, the growth inhibition in test [7] (at 33.0 µM) was 36% (inactive); in test [7] (at 100.0 µM), 98% (active); in test [6] (setting [8]) it was 29% (inactive); in test [6] (setting [9]), 64% (inactive); in test [6] (at 50.0 µM), 86.2% (active).
